Shn3 3UTR inh = inhibitors of Schnurri-3 3'UTR reporter in osteoblasts; Clone20 osteoblast Shn3 3'UTR firefly luciferase, 24 h; inhibition, % at 12.5 µM; 360,000 tested, 0.52% active;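 active = mean inhibition of at least 75% with every replicate also reaching 75%; inconclusive = mean inhibition at least 75% but some replicate below; inactive = mean inhibition below 75%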
TRPM1 prom inh = MITF TRPM1 promoter inhibition in SK-MEL-5 cells; inhibition, % at 12.5 µM; 330,000 tested, 0.83% active; SK-MEL-5 TRPM1 promoter luciferase, 24 h;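 active = mean inhibition across replicates of 60% or more, whatever share of single replicates reaches that level; inconclusive = some that reach 60%, reason not given; inactive = mean inhibition across replicates below 60%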
Peg3 promoter = inhibitors of Peg3 promoter | HeLa PEG-Prom luciferase reporter, luminescence, overnight | 360,000 tested, 1.7% active | AID 588405 | inhibition, % at 20 µM;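 active = inhibition of at least 50% at 20 µM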
PAX8 reporter = lowers PAX8-driven luciferase in RMG-I cells. RMG-I TPO-luciferase reporter, SteadyGlo, 24 h. inhibition, % at 12.6 µM. 360,000 tested, 1.2% active;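 active = mean replicate inhibition at least 60% with every replicate also reaching 60%; inconclusive = only one of the two criteria is met; inactive = mean below 60% and not all replicates reaching 60%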;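 note: luciferase light reporting Pax8 driven TPO promoter activity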
EBV LMP1 NFkB = Epstein-Barr LMP1 NF-kappaB reporter inhibition; LMP1-induced NF-kappaB luciferase reporter cells, luminescence; inhibition, % at 12.5 µM; 350,000 tested, 0.69% active; AID 504558; in the data active = inhibition above about 41%; inconclusive = no clear call, values can overlap the other calls
HIF-2a block = blocks HIF-2a reporter activity; 786-0 RCC cells HIF-2a reporter, luciferase luminescence, overnight; inhibition, % at 18.8 µM; 360,000 tested, 0.72% active;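 active = inhibition of the luminescence signal of 40% or more relative to plate controls, in a single-dose primary screen at 18.75 µM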
Hits are given with their value; n = inactive; u = inconclusive; x = no result shown. Hits are enriched below; roughly 2.8% of the tested compounds scored in any of these assays.

SMILES	Shn3 3UTR inh	TRPM1 prom inh	Peg3 promoter	PAX8 reporter	EBV LMP1 NFkB	HIF-2a block
C[C@@H]1CCCCO[C@@H](CN(C)C(=O)Nc2ccc3c(c2)OCO3)[C@@H](C)CN([C@@H](C)CO)C(=O)c2cc(N(C)C)ccc2O1	x	x	x	n	x	x
C/C(=N\Nc1cc(C)nc(-c2ccccc2O)n1)c1ccccc1	n	n	n	n	n	n
CC(C)CC(=O)Nc1ncc([N+](=O)[O-])s1	n	n	n	n	n	n
CCc1cc(C(=O)Nc2ccc(OC)nc2)sc1C	n	n	n	n	n	n
COc1ccccc1NC(=O)N[C@@H]1CC[C@H](CC(=O)N[C@H](C)c2ccccc2)O[C@@H]1CO	x	x	x	n	x	x
COC(=O)c1cscc1S(=O)(=O)Cc1ccccc1	n	n	n	n	n	n
CCCC(=O)N1CCN(c2ccc(NC(=O)c3cc4ccccc4o3)cc2Cl)CC1	91.5	u	103.8	x	n	n
CCN(C[C@@H]1[C@@H](c2ccccc2)[C@@H](CO)N1CC1CC1)C(=O)c1ccccn1	x	x	x	n	x	x
O=C(CCN1C(=O)/C(=C\c2ccccc2)SC1=S)N1CCCCC1	n	n	94.4	n	n	45.3
Cc1ccc(N2CCN(C3=NC(=O)/C(=C\c4cn[nH]c4-c4ccccc4)S3)CC2)cc1	n	n	n	n	68.6	n
O=C(N/N=C/c1ccccn1)c1sc2ccccc2c1Cl	n	n	n	n	n	n
CC(=NNc1cc(C)c2ccccc2n1)c1ccccn1	x	x	x	95	x	x
O=C(NCC[C@H]1CC[C@@H](NS(=O)(=O)c2ccccc2F)[C@@H](CO)O1)c1ccc(F)cc1	x	x	x	n	x	x
CN1CCN(C(=O)CCN2C(=O)/C(=C/c3ccccc3Cl)SC2=S)CC1	n	n	59.2	n	n	n
Cc1cccc(NCc2ccc(O)c3ncccc23)c1C	n	n	n	99	n	n
C=CCC[C@H](Cc1ccc(F)cc1)C(=O)OC[C@H](Cc1c[nH]c2ccccc12)NC(=O)[C@H](CC=C)CC(=O)N(CCO)Cc1ccccc1	n	n	n	97	n	n
C[C@H](CO)N1C[C@H](C)[C@@H](CN(C)Cc2ccc(C(F)(F)F)cc2)Oc2c(NC(=O)CCCCCC(=O)Nc3ccccc3N)cccc2C1=O	x	x	x	69	x	x
COc1ccc(-c2cc3c(nn2)-c2ccccc2C3=O)cc1	n	72.4	80.5	n	51.6	n
C#CCN(C[C@@H]1[C@@H](OC(=O)NC2CCCC2)[C@@H](OC(=O)NC2CCCC2)CN(C(=O)OC(C)C)N1C(=O)OC(C)C)S(=O)(=O)c1ccc(C)cc1	n	x	n	79	n	n
CC(=C/c1ccccc1)/C=N/NC(=O)c1nnn(-c2nonc2N)c1CN1CCC(C)CC1	n	n	n	n	n	n
COc1ccc(O)c(/C=N/c2nc3ccccc3n2C)c1	n	n	n	n	90	n
CSc1cccc(CN2CCC(CO)(Cc3cccc(C(F)(F)F)c3)CC2)c1	n	n	52	n	n	n
COc1ccc(C(CNC(=O)c2ccc(S(=O)(=O)N3CCCC3)cc2)N(C)C)cc1OC (centres undefined)	n	n	n	n	n	n
COc1cccc(NC(=O)N[C@H]2C=C[C@H](CC(=O)Nc3ccccc3)O[C@@H]2CO)c1	x	x	x	n	x	x
Cc1ccc2oc(C(Cl)(Cl)Cl)cc(=O)c2c1	n	67	63	x	n	n
SMILES	Shn3 3UTR inh	TRPM1 prom inh	Peg3 promoter	PAX8 reporter	EBV LMP1 NFkB	HIF-2a block
CO[C@H]1CC[C@H]2CCOc3ccc(C#N)cc3C(=O)N(C)C[C@@H](OC)[C@H](C)C(=O)N(C)C[C@H]1O2	x	x	x	n	x	x
COc1ccc(NC(=O)Nc2ccc3c(c2)C(=O)N([C@@H](C)CO)C[C@H](C)[C@H](CN(C)C(=O)Cc2ccccc2)OCCCC[C@H](C)O3)cc1	x	x	x	n	x	x
Cc1cc(/C=C2\Sc3ccccc3N2C)cc(C)[n+]1CC1CCCO1 (centres undefined)	89	74	70	78	n	n
COc1cc2c3nnc(-c4ccc(F)cc4)c-3cn(Cc3cccc(C)c3)c2cc1OC	n	x	100.2	n	n	n
O=C(Nc1ccc(OCC(=O)N2CCOCC2)cc1)c1ccccc1Cl	n	n	n	n	51	n
Cc1cc(C)cc(N(CC(=O)NC2CCCCCC2)S(=O)(=O)c2c(C)[nH]c(=O)[nH]c2=O)c1	n	n	n	n	n	n
O=C(COC(=O)c1ccccc1)Nc1ncc([N+](=O)[O-])s1	n	n	n	n	n	n
COc1ccc(/C=C/CN2CCN(Cc3ccccc3)C(CCO)C2)cc1 (centres undefined)	n	n	n	n	51	n
COc1ccc2[nH]c(-c3ccc(C)cc3)cc(=O)c2c1	n	n	n	x	43	n
COc1ccc(-n2ncc3c(N4CCN(Cc5ccccc5)CC4)ncnc32)cc1	n	n	102.8	n	n	n
CCOc1c(Br)cc(/C=C2/SC(=O)N(CC(=O)N3CCCC3)C2=O)cc1OC	n	n	n	n	n	n
Cc1c(C(=O)NCCC2=CCCCC2)oc2ccc(S(=O)(=O)N3CCOCC3)cc12	n	n	66	n	n	n
FC(F)(F)c1cc(C(F)(F)F)c2ccc(N3CCN(c4ccc(Cl)cc4)CC3)nc2n1	n	n	n	n	n	n
C[C@@H]1CN([C@H](C)CO)S(=O)(=O)c2ccc(C#CCN(C)C)cc2O[C@H]1CN(C)Cc1ccncc1	x	x	x	n	x	x
NS(=O)(=O)c1ccc(N/N=C/c2cn(-c3ccccc3)nc2-c2ccccc2)c([N+](=O)[O-])c1	x	77	n	n	n	n
COC/C=C/C1=CC2=CC(=O)C(C)(OC(=O)c3cnc4ccccc4n3)C(=O)C2=CN1Cc1ccccc1 (centres undefined)	n	n	n	80.1	n	n
COc1ccc2cc(-c3cc(C(=O)OCC(=O)Nc4c(C)n(C)n(-c5ccccc5)c4=O)c4ccccc4n3)ccc2c1	n	n	n	n	57.5	n
C=C1C(=O)OC2C=C(CO)CCC=C(CO)CC(OC(=O)C(C)C)C12 (centres undefined)	n	n	64	n	n	n
COc1cc(C(=O)OCC(=O)c2c[nH]c3ccccc23)ccc1OCC(=O)N1CCOCC1	n	n	n	n	n	n
O=C1CN(Cc2ccccc2)C[C@H]2[C@H](c3ccc(-c4ccccc4F)cc3)[C@@H](CO)N12	x	x	x	n	x	x
COc1ccccc1C#Cc1cnc2c(c1)C(=O)N([C@H](C)CO)C[C@H](C)[C@@H](CN(C)C(=O)c1ccc3c(c1)OCO3)O2	x	x	x	n	x	x
C[C@H]1CN([C@@H](C)CO)C(=O)Cc2cc(NC(=O)Nc3ccccc3)ccc2O[C@@H]1CN(C)C(=O)Nc1ccc2c(c1)OCO2	x	x	x	n	x	x
COC(=O)c1c(CC[C@@H](CO)NC(=O)N[C@@H](Cc2ccccc2)Cn2cc(C3(O)CCCC3)nn2)oc(C(=O)N2CCOCC2)c1C(=O)OC	x	x	x	n	x	x

Assay outcomes: PubChem, several laboratories
